# High-throughput results as filed in PubChem.
# HttQ103 aggreg = qHTS Multiplex Assay to Identify Dual Action Probes in a Cell Model of Huntington: Aggregate Formation (GFP); PC12 HttQ103-GFP aggregates, Acumen cytometry, 40 h; Potency, µM (top dose mostly 46.1 µM), without a hit: at the top dose activity change, negative = inhibition, most hits filed as inhibitors; hit rate 1.1% among 220,000; AID 1688, 2009; also: potency is read from the fitted curve at half-maximal effect; % is scaled to controls: 0 for no effect and ±100 for the full control effect; nearly all actives have a fitted effect of over 60% in size
#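 Ecdysone-promoter PC12 model expressing HTT exon 1 Q103 fused to GFP, induced by tebufenozide at 100 nM final. Compounds titrated; aggregates sized 1–25 µm scored on a 488 nm laser cytometer.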
# IMPase cell inh = qHTS Assay for Identifying the Cell-Membrane Permeable IMPase Inhibitors; CHO-M1 cells, IP1 accumulation, HTRF TR-FRET ratio; inhibition (IP1 accumulation), % at 46.1 µM; 120,000 tested, under 10 active; active = well fitted curve in the direction sought with a large enough effect in the signal ratio, not every such curve was filed as active; inconclusive = small, poorly fitted or top-dose-only effect, or a change in a side signal; inactive = no such curve, though single readings can be large or run the other way; the % refers to the signal ratio;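 also: cells stimulated with carbachol in lithium chloride buffer; plate controls were DMSO basal wells for no effect and reference inhibitor wells for full effect; higher means more IMPase inhibition seen as more IP1 and lower FRET ratio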
# Target sequence (P97697 whole entry, looked up): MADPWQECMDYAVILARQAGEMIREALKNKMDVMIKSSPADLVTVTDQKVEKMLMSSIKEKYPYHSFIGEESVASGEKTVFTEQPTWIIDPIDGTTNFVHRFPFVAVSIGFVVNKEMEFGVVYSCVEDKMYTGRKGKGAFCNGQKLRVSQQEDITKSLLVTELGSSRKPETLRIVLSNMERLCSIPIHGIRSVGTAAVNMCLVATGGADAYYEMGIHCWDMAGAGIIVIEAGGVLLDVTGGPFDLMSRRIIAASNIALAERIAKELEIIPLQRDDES
#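 Measured: the HTRF emission ratio (665/620 nm) plus the 620 nm donor channel, each fitted to the Hill equation to give AC50. Cells were CHO-M1 given compounds up to 46 uM and a 30 min carbachol stimulation at 37C.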
# HTT cytoprotect = qHTS Multiplex Assay to Identify Dual Action Probes in a Cell Model of Huntington: Cytoprotection (ATP) | AID 1471, 2008 | PC12 HTT-Q103 induced, cytoprotection, ATP luminescence, 40 h | Potency, µM (series often up to 56.4 µM), for inactives: cytoprotection (ATP increase), actives largely listed as activators | hit rate 0.14% among 230,000; also: potency is read from the fitted curve at half-maximal effect; % of control where 0% means no effect; nearly all actives have a fitted effect of over 45% in size
#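 Rat PC12, Q103 Htt exon1-GFP fusion, ecdysone promoter; tebufenozide inducer 100 nM final; compound titration; qHTS, 1500 cells/well; ATPlite luminescent read.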
# IMPase Li inh = qHTS Assay for Identifying the Cell-Membrane Permeable IMPase Inhibitors: Potentiation with Lithium; CHO-M1 cells, IP1 TR-FRET (IP-One), carbachol + lithium; Potency, µM (doses to about 59.4 µM), for the others: at the top dose activity, negative = IMPase inhibition, most hits filed as inhibitors; hit rate 0.35% among 210,000;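 also: IP1 builds up when IMPase is blocked and the TR-FRET signal falls; potency is read from the fitted curve at half-maximal effect; plate controls were basal vehicle for no effect and high inhibitor control for full effect; nearly all actives have a fitted effect of over 50% in size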
#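 CHO-M1, 2000 cells/well, 16–30 h culture; cpd + low Li+, 30 min 37C; lysis with d2-IP1/Eu-anti-IP1 Ab, 10 min RT; TR-FRET 665/620 ratio and 620 channel; AC50 via Hill.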
# ALDH1A1 block = qHTS Assay for Inhibitors of Aldehyde Dehydrogenase 1 (ALDH1A1); Aldehyde dehydrogenase 1A1 (Homo sapiens), P00352; hit rate 7.3% among 220,000; AID 1030, 2008; Potency, µM (titrated, usually from 75.3 µM), inactives show top-dose activity, negative = inhibition, usual class: inhibitors; Purified ALDH1A1, NADH fluorescence, propionaldehyde substrate; active = well fitted inhibition curve with a large enough effect, not every such curve was filed as active; inconclusive = small, poorly fitted or top-dose-only effect, or another doubt; inactive = no such curve, though single readings can be large or run the other way;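 also: potency is read from the fitted curve at half-maximal effect; plate controls were no enzyme wells and a reference inhibitor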
# HPGD block = qHTS Assay for Inhibitors of HPGD (15-Hydroxyprostaglandin Dehydrogenase); 15-hydroxyprostaglandin dehydrogenase [NAD(+)] (Homo sapiens), P15428; purified HPGD, NADH fluorescence kinetic, PGE2 substrate; Potency, µM, inactives show top-dose activity change, negative = inhibition, actives largely listed as inhibitors; hit rate 4.3% among 150,000; AID 894, 2007; active = well fitted inhibition curve with a large enough effect, not every such curve was filed as active; inconclusive = small, poorly fitted or top-dose-only effect, or another doubt; inactive = no such curve, though single readings can be large or run the other way; also: potency is read from the fitted curve at half-maximal effect; % is scaled to controls: 0 for no effect and ±100 for the full control effect
# Target sequence (P15428 whole entry, looked up): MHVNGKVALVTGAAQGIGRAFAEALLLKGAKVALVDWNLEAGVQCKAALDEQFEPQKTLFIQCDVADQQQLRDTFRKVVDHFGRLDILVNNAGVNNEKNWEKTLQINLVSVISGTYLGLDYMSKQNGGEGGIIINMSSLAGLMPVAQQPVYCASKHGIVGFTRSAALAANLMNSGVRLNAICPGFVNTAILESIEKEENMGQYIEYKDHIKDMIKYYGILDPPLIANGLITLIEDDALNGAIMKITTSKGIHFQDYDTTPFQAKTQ
#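 20 nM HPGD preincubated 15 min at room temperature with compound in 50 mM Tris-HCl pH 8, 0.01% Tween 20. Started with 1 mM NAD+ and 30 uM prostaglandin E2; NADH fluorescence (360/450 nm) read 5 times over 30-s intervals, last minus first.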
# Numbers without * were called inactive; ? = inconclusive; · = not tested or not shown; [ ] = another dose, or the depositor's remark. Hits are enriched below; roughly 9.4% of the tested compounds scored in any of these assays. Unless noted, calls follow the shape of the dose curve; as a rule, active = well fitted curve in the direction sought with a large enough effect; inconclusive = small, poorly fitted or top-dose-only effect, or another doubt; inactive = no such curve, though single readings can be large; an effect the other way counts as inactive or inconclusive.
SMILES,HttQ103 aggreg,IMPase cell inh,HTT cytoprotect,IMPase Li inh,ALDH1A1 block,HPGD block
COc1ccc2c(c1)C=C(C(=O)OCc1cccnc1)CO2,-1%,·,-22%,10%,8.9µM*,·
Cn1c(CSc2nc3ccc(Br)cc3[nH]2)nc2ccccc21,-21%,4,-20%,-1%[38.3 µM],4%,-7%
C=CSc1sc(Cl)c(N(C)C)c1[N+](=O)[O-],?,·,38%[10 µM],18%,7.9µM*,·
O=C(CC(c1ccccc1)c1ccccc1O)N1CCCC1 (stereo not drawn),2%,-3,13%,37%[38.3 µM],-1%,1.8µM*
COc1ccc(/C=C/C(=O)CC(=O)/C=C/c2cccc(O)c2OC)cc1O,·,·,?,14%,?,·
Cc1ccsc1/C=N/N1CCN(c2ccccc2)CC1,0%,6,-25%,9%[38.3 µM],-6%,-12%
C=CCN1C(=O)C(O)(CC(=O)c2ccc(N)cc2)c2ccccc21 (stereo not drawn),3%,11,2%,-3%[38.3 µM],5.6µM*,-13%
C=CCn1c(SCc2c(C(=O)OC)sc(N)c2C(=O)OC)nnc1-c1ccc(Br)cc1,27%[9.22 µM],-1,-15%,33%[38.3 µM],25µM*,?
COCCn1c(=O)c(-c2ccc(F)cc2)nc2cnc(Oc3cccc(Cl)c3)nc21,·,·,2%,?,?,?
CC1CCCC(NC(=O)COC(=O)COc2ccc(Cl)cc2)C1C (stereo not drawn),31%[9.22 µM],-9,3%,12%[38.3 µM],1µM*,-11%
O=C(NCCO)C(=O)NCC1OCCCN1S(=O)(=O)c1cccs1 (stereo not drawn),3%,·,-13%[10 µM],-7%,18µM*,-4%
Clc1ccccc1CSc1ncn(-c2ccccc2)n1,-14%,7,7%[10 µM],12%,-3%,18µM*
O=C(C1CC1)N1CCN(S(=O)(=O)c2ccc3c(c2)OCCO3)CC1,-18%,·,-15%,2%,0%,·
CC(C)(CO)CNC(=O)c1ccc(OC2CCN(C(=O)C3CC3)CC2)cc1,0%[9.22 µM],·,7%[10 µM],-4%,-1%,·
Cc1ccccc1C(=O)N1CCC(C(=O)Nc2ccc3c(c2)OCCO3)CC1,5%[9.22 µM],7,11%,-6%[38.3 µM],28µM*,-16%
CC(C)C[C@H](NC(=O)N1CCCCCC1)C(=O)N[C@H](Cc1cn(C)c2ccccc12)C(=O)N[C@H](Cc1ccccn1)C(=O)O,·,1,?,7%,-12%,-2%
CC1=CC(=O)N(c2ccc(C)cc2)C1c1ccc(Cl)cc1 (stereo not drawn),13%,·,·,-2%,-2%,22µM*
Cc1cc(N2CCOCC2)ccc1/C=C1\SC(=O)N(C(C)C)C1=O,-18%,3,17%,11%[38.3 µM],5µM*,-17%
O=C(CCc1nc(-c2ccccc2F)no1)Nc1ccc(Oc2ccccc2)cc1,4µM*,7,-89%,11%[38.3 µM],?,-17%
COc1ccc(C(=O)N2CCc3cc(OC)c(OC)cc3C2)cc1OC,0%,0,-21%,-4%[38.3 µM],-4%,-11%
CCC(=O)NC(Nc1c(C)n(C)n(-c2ccccc2)c1=O)C(Cl)(Cl)Cl (stereo not drawn),·,·,·,-1%,4%,·
CC(/C=C/C(=O)c1ccc(C)cc1)=C\c1ccccc1,-5%,5,-13%,2%[38.3 µM],-7%,-15%
Cc1cc(C(=O)N/N=C/c2cc(Br)ccc2OC(=O)c2ccccc2)n[nH]1,2µM*,2,-36%[10 µM],17%,-7%,-15%
COc1cccc(C(=O)C2=NN(C(C)=O)CC2c2ccco2)c1 (stereo not drawn),-9%,·,10%,-5%,-2%,·
C/C(=N\NC(=O)c1ccn(C)n1)c1ccc(NC(=O)C2CCCC2)cc1,8%,·,-20%[10 µM],7%,3%,14µM*
CCOc1ccc(-n2c(SCC(=O)c3c(N)n(C)c(=O)n(C)c3=O)nnc2-c2cccnc2)cc1,-27%,·,·,2%,12%,-6%
